# Data: the supplement of paper PMC12669032
# Values without a mark were called inactive.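 Rule for the calls: active = AUC reduced over 20% with Padj below 0.05 in at least 2 of 3 replicates; inactive = otherwise.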
# Legend:
# Assay in all cases: growth AUC relative to DMSO control (median of replicates) (fraction); higher = more growth (less inhibition), active = hit call of the paper
# Details in all cases: 20 µM; 24 h
# Coprococcus comes = system: Coprococcus comes
# How it was run: (§1)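 In round-bottom 96-well plates sealed with pierced gas-permeable seals, gut bacterial monocultures in mGAM were grown anaerobically at 37 °C from OD600 0.05 with 20 µM compound (1% DMSO). OD600 readings were taken hourly for 24 h, and the minimum OD was set to 0. Area under the growth curve was then normalised to the plate median of solvent-only wells, or to row and column medians on the industrial chemical plate. The value given is the median of three biological replicates grown on separate days.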
# Escherichia coli ED1a = system: Escherichia coli ED1a
# How it was run: as §1
# Escherichia coli IAI1 = system: Escherichia coli IAI1
# How it was run: as §1
# Eubacterium rectale = system: Eubacterium rectale
# How it was run: as §1
# [1] = system: Fusobacterium nucleatum subsp. animalis
# How it was run: as §1
# Lactobacillus gasseri = system: Lactobacillus gasseri
# How it was run: as §1
# Lactobacillus paracasei = system: Lactobacillus paracasei
# How it was run: as §1
# Odoribacter splanchnicus = system: Odoribacter splanchnicus
# How it was run: as §1
# [2] = system: Parabacteroides distasonis
# How it was run: as §1
# Parabacteroides merdae = system: Parabacteroides merdae
# How it was run: as §1
# Roseburia intestinalis = system: Roseburia intestinalis
# How it was run: as §1
# Streptococcus salivarius = system: Streptococcus salivarius
# How it was run: as §1
Compound,growth AUC (Coprococcus comes),growth AUC (Escherichia coli ED1a),growth AUC (Escherichia coli IAI1),growth AUC (Eubacterium rectale),growth AUC [1],growth AUC (Lactobacillus gasseri),growth AUC (Lactobacillus paracasei),growth AUC (Odoribacter splanchnicus),growth AUC [2],growth AUC (Parabacteroides merdae),growth AUC (Roseburia intestinalis),growth AUC (Streptococcus salivarius)
CCNC(=O)[C@@H](C)OC(=O)Nc1ccccc1,1.04,1.01,1.01,1.01,1.05,1.18,0.941,0.955,1.08,1.04,1.14,1.02
CC(C)(NC(=O)NCc1ccccc1Cl)c1ccccc1,1.02,1.04,1.03,1.03,1.02,0.978,0.986,1.05,1.02,0.994,1.09,1
COc1nc(OC)nc(C(=O)c2cccc(F)c2N(C)S(=O)(=O)C(F)F)n1,1.03,0.999,0.986,1.18,1.05,1.02,0.977,0.892,1.03,0.927,1.01,1.02
CCSC(=O)N(CC(C)C)CC(C)C,1.02,1.02,1.02,0.903,1.03,1.22,0.942,0.985,0.993,0.987,1.01,0.997
CCOC(=O)Cn1c(=O)sc2cccc(Cl)c21,0.959,1.01,0.957,0.996,0.994,1.04,0.993,0.979,1.07,0.98,0.968,0.961
O=C(O)COc1cccc(Cl)c1Cl,1.01,0.987,1.01,1.04,1.12,1.11,0.898,0.92,0.994,0.986,1.15,0.973
CC(C)(c1ccc(O)cc1)c1ccc(O)cc1,1.01,0.994,0.989,1.04,1.1,1,1.04,1.07,1.38,1.07,1.06,1.01
N#CC(=NOCC1OCCO1)c1ccccc1,1.01,0.971,0.982,1.06,0.99,0.962,1.01,1.11,0.981,0.931,0.968,0.976
O=S(=O)(Oc1ccc(Cl)cc1Cl)c1ccccc1,1.03,0.98,0.986,1.02,0.938,1.03,1.14,1.09,0.972,1.02,0.974,1.03
C=O,0.998,1.03,0.999,0.921,1,1.04,1.06,1.03,1.03,1.03,1.1,1
FC(F)(F)/N=C1\SC(=Nc2ccccc2)N(c2ccccc2)\C1=N\C(F)(F)F,0.983,0.962,0.96,1.3,0.653,0.903,1.09,1.13,0.949,0.908,0.922,0.946
Cc1ccc(C(C)NC(=O)[C@@H](NC(=O)OC(C)C)C(C)C)cc1 (stereo not given in full),1.01,1.01,0.992,1.08,1.08,0.895,1.02,0.953,0.917,1.01,0.956,0.963
CC(C)N(C)S(=O)(=O)NC(=O)c1cc(-n2c(=O)cc(C(F)(F)F)[nH]c2=O)c(F)cc1Cl,0.971,0.995,1,0.959,1.08,1.03,0.893,1.03,0.961,1.02,0.987,1.01
COC(=O)c1c(Cl)c(Cl)c(C(=O)OC)c(Cl)c1Cl,1.05,0.979,0.995,1.16,0.963,0.974,0.982,1.1,0.979,1.01,0.964,0.962
C#CCOc1cc(-n2nc(C(C)(C)C)oc2=O)c(Cl)cc1Cl,0.991,0.971,0.996,1.09,0.926,0.831,0.958,0.904,0.392 (active),0.951,0.909,0.963
O=C(Nc1ccc(O)cc1-c1ccc(Cl)cc1)c1cccnc1Cl,0.924,0.986,0.976,0.962,0.916,1.02,1,0.872,1.01,0.994,1.02,1.03
CC(C)c1cccc2c(=O)c3ccccc3sc12,0.979,1.03,1.04,1,1.19,0.968,1.05,1.05,0.952,0.885,1.02,1.05
O=C(NCc1ncc(C(F)(F)F)cc1Cl)c1c(Cl)cccc1Cl,1.03,0.963,1.03,0.98,1.01,1.04,0.981,0.938,0.971,0.979,0.968,0.967
CCCCCCC(C)OC(=O)C(C)Oc1ccc(Cl)cc1C (stereo not given),0.994,0.985,0.999,0.96,0.956,1,0.909,1.03,1.01,0.989,0.986,0.973
O=[N+]([O-])c1ccc(Oc2c(Cl)cc(Cl)cc2Cl)cc1,0.95,1.01,1.03,1.02,1.05,0.874,1.05,1.03,0.623 (active),0.899,1.02,1.03
O=[N+](Nc1ccccc1)c1ccccc1,0.959,0.993,0.955,0.921,0.978,0.973,1.04,0.973,0.976,0.986,0.944,1.06
O=C(Oc1ccccc1)n1c(C(F)(F)F)nc2cc(Cl)c(Cl)cc21,1.03,0.704 (active),0.588 (active),0.635 (active),0.71,0.431 (active),0.688 (active),0.0297 (active),0.106 (active),0.144 (active),0.797 (active),0.342 (active)
CCCCCCCC/C=C\CCCCCCCCCCCC(=O)O,0.96,1.02,1.01,0.983,1.02,0.979,0.991,1,0.914,1.01,0.973,0.898
NC(=S)Nc1cccc2ccccc12,0.974,0.96,0.959,1.03,0.924,0.888,0.946,0.983,1.05,0.915,0.917,0.886
CCc1cccc(C)c1N(C(=O)C(=O)O)[C@@H](C)C(=O)O,1.02,1.01,0.988,1.12,1.03,0.853,1.01,0.95,0.809,1.03,0.973,0.943
